Measurements reported in PubChem BioAssay (EPA / NIEHS).
Inconclusive results are not listed. Activity calls are given as the source filed them. The calls were made as follows, unless noted: active = hit-call score of the fitted dose curve at least 0.9, where 1 is the maximum; inactive = score below 0.9.

Assays:
[1] = molecular target: human Vitamin D Receptor (VDR), VDR (gene 7421) (UniProt P11473); experiment: ATG_VDR_TRANS: Attagene TRANS-FACTORIAL HepG2 Assay for human Vitamin D Receptor (VDR) (AID 2283022; active = hit-call score of the fitted dose curve at least 0.9, where 1 is the maximum)
Chain of human Vitamin D Receptor (VDR), VDR (gene 7421) (P11473 whole entry, looked up, the tested form may be a part): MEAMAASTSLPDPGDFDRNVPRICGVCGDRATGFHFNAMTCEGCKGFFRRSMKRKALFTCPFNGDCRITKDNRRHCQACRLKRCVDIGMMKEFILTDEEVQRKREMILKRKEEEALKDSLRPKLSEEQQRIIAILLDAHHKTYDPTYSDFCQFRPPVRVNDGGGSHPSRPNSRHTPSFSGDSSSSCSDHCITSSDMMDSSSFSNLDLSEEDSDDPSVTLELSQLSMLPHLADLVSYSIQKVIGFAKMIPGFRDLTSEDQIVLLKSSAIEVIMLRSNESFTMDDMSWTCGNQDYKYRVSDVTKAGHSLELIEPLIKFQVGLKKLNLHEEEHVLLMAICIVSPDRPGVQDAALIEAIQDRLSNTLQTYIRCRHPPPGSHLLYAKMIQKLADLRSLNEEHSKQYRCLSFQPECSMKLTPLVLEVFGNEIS
Summary of the method: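 Fluorescence of labelled reporter cDNA fragments, resolved by capillary electrophoresis, gives mRNA induction after 24 h treatment of HepG2 cells carrying transfected Gal4-fusion reporter units. Activity is fitted in the positive direction with DMSO as baseline.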

[2] = read-out: E-selectin (Homo sapiens) (UniProt P16581); experiment: BSK_3C_Eselectin: BioMAP Diversity Plus: 3C Assay for Eselectin Biomarker Activity (AID 2283015); settings: primary human endothelial cells (HUVEC); actives raise or lower the signal
Summary of the method: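 Human vascular endothelium from umbilical vein is exposed to test chemicals for 24 h. E-selectin levels are read by ELISA and compared with DMSO controls.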

[3] = read-out: Monocyte Chemoattractant Protein-1 (MCP1), CCL2 (gene 6347); experiment: BSK_3C_MCP1: BioMAP Diversity Plus: 3C Assay for Monocyte Chemoattractant Protein-1 (MCP1) Biomarker Activity (AID 2283017); settings: primary human endothelial cells (HUVEC); actives raise or lower the signal
Summary of the method: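 Endothelial cells from human umbilical vein are dosed with chemical, cultured 24 h, then assayed for MCP-1 by ELISA; both increases and decreases are modelled against DMSO controls.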

[4] = read-out: Human Leukocyte Antigen - DR isotype (HLADR), HLA-DRA (gene 3122); experiment: BSK_3C_HLADR: BioMAP Diversity Plus: 3C Assay for Human Leukocyte Antigen - DR isotype (HLADR) Biomarker Activity (AID 2283019); settings: primary human endothelial cells (HUVEC); actives raise or lower the signal
Summary of the method: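 Endothelial cells from human umbilical vein are treated with test chemical; after 24 h, HLA-DR levels are measured by ELISA. Data are fitted in both directions using DMSO as the baseline.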

[5] = read-out: Interleukin-8 (IL8), CXCL8 (gene 3576); experiment: BSK_3C_IL8: BioMAP Diversity Plus: 3C Assay for Interleukin-8 (IL8) Biomarker Activity (AID 2283020); settings: primary human endothelial cells (HUVEC); actives raise or lower the signal
Summary of the method: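 Using DMSO-treated wells as the baseline, bidirectional curve fitting was applied to ELISA-measured IL-8 from human umbilical vein endothelial cultures sampled 24 h after compound addition.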

[6] = read-out: Monokine induced gamma interferon (MIG), CXCL9 (gene 4283); experiment: BSK_3C_MIG: BioMAP Diversity Plus: 3C Assay for Monokine induced gamma interferon (MIG) Biomarker Activity (AID 2283021); settings: primary human endothelial cells (HUVEC); actives raise or lower the signal;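 as to AC50: MIG protein level measured by immunoassay in the treated endothelial cultures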
Summary of the method: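 ELISA-measured MIG in dosed HUVEC 3C cultures at 24 h, analysed by bidirectional fitting with DMSO defining baseline activity.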

[7] = BSK_3C_SRB: Viability Assessment in the BioMAP Diversity Plus: 3C Assay (AID 2283023); settings: primary human endothelial cells (HUVEC);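 also: fitted both ways against DMSO so a hit may be signal rise or drop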
Summary of the method: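 Cells were dosed with chemical, cultured 24 h, fixed with 10% TCA, stained with 0.1% SRB and read at 560 nm. Human umbilical vein endothelium was used; DMSO served as negative control and baseline.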

[8] = read-out: Matrix Metallopeptidase 1 (MMP1), MMP1 (gene 4312); experiment: BSK_BE3C_MMP1: BioMAP Diversity Plus: BE3C Assay for Matrix Metallopeptidase 1 (MMP1) Biomarker Activity (AID 2283024); settings: primary human bronchial epithelial cells; actives raise or lower the signal
Summary of the method: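 In this multiplexed primary-cell system, human bronchial epithelium received chemicals for 24 h before an ELISA for MMP1. Values reflect bidirectional fits normalised to the DMSO baseline.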

[9] = read-out: Pselectin, SELP (gene 6403); experiment: BSK_4H_Pselectin: BioMAP Diversity Plus: 4H Assay for Pselectin Biomarker Activity (AID 2283026); settings: primary human endothelial cells (HUVEC); actives raise or lower the signal
Summary of the method: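 Bidirectional fits against DMSO gave the endpoint. Cells: primary human umbilical vein endothelium, chemical-treated for 24 h before ELISA detection of P-selectin.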

[10] = BSK_4H_SRB: Viability Assessment in the BioMAP Diversity Plus: 4H Assay (AID 2283027); settings: primary human endothelial cells (HUVEC);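 also: cells exposed to compound for 24 h before staining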;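 as to AC50: curves fitted both ways versus DMSO so AC50 may be loss or gain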
Summary of the method: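 Cytotoxicity read-out in primary human endothelial cells: after 24 h compound exposure, cells were TCA-fixed (10%), stained with 0.1% SRB and absorbance taken at 560 nm. Values fitted in both directions relative to DMSO.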

[11] = BSK_BE3C_SRB: Viability Assessment in the BioMAP Diversity Plus: BE3C Assay (AID 2283028); settings: primary human bronchial epithelial cells;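 as to AC50: fitted both ways so AC50 may mark signal gain or loss versus DMSO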
Summary of the method: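 Overt cytotoxicity was assessed as total protein in confluent human primary bronchial epithelial cultures 24 h after chemical addition, using 0.1% sulforhodamine B staining read at 560 nm.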

[12] = read-out: Vascular endothelial growth factor receptor 2 (Homo sapiens) (UniProt P35968); experiment: BSK_4H_VEGFRII: BioMAP Diversity Plus: 4H Assay for Vascular endothelial growth factor receptor 2 (VEGFR2) Biomarker Activity (AID 2283031); settings: primary human endothelial cells (HUVEC); actives raise or lower the signal;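 as to AC50: cell-surface VEGFR2 protein level quantified by ELISA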
Summary of the method: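 VEGFRII levels on human vascular endothelial primary cells were determined by ELISA at 24 hours post-dosing, with gain- or loss-of-signal fitted against DMSO controls.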

[13] = read-out: Human Leukocyte Antigen - DR isotype (HLADR), HLA-DRA (gene 3122); experiment: BSK_BE3C_HLADR: BioMAP Diversity Plus: BE3C Assay for Human Leukocyte Antigen - DR isotype (HLADR) Biomarker Activity (AID 2283032); settings: primary human bronchial epithelial cells; actives raise or lower the signal
Summary of the method: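 BioMAP BE3C format: human bronchial epithelium, 24 h compound treatment, ELISA detection of HLA-DR, with bidirectional analysis relative to DMSO.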

[14] = read-out: Interferon-gamma inducible Protein 10 (IP10), CXCL10 (gene 3627); experiment: BSK_BE3C_IP10: BioMAP Diversity Plus: BE3C Assay for Interferon-gamma inducible Protein 10 (IP10) Biomarker Activity (AID 2283034); settings: primary human bronchial epithelial cells; actives raise or lower the signal
Summary of the method: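 BE3C cells (human bronchial epithelial, primary); 24 h exposure; ELISA for IP-10; DMSO-referenced bidirectional fit.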

[15] = read-out: Urokinase-type plasminogen activator receptor (uPAR), PLAUR (gene 5329); experiment: BSK_4H_uPAR: BioMAP Diversity Plus: 4H Assay for Urokinase-type plasminogen activator receptor (uPAR) Biomarker Activity (AID 2283030); settings: primary human endothelial cells (HUVEC); actives raise or lower the signal
Summary of the method: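 Chemicals are dosed onto human vascular endothelial primary cells (umbilical vein). After 24 h, uPAR is read by ELISA. Gain or loss of signal is fitted relative to DMSO.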

[16] = read-out: Thrombomodulin, THBD (gene 7056); experiment: BSK_3C_Thrombomodulin: BioMAP Diversity Plus: 3C Assay for Thrombomodulin Biomarker Activity (AID 2283029); settings: primary human endothelial cells (HUVEC); actives raise or lower the signal
Summary of the method: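 In a multiplexed primary-cell system, human umbilical vein endothelium received chemical and was assayed 24 h later for thrombomodulin by ELISA. Parallel cultures were SRB-stained (0.1% SRB after 10% TCA fixation, read at 560 nm) to flag cytotoxicity.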

[17] = read-out: Vascular cell adhesion molecule 1 (VCAM1), VCAM1 (gene 7412); experiment: BSK_4H_VCAM1: BioMAP Diversity Plus: 4H Assay for Vascular cell adhesion molecule 1 (VCAM1) Biomarker Activity (AID 2283033); settings: primary human endothelial cells (HUVEC); actives raise or lower the signal
Summary of the method: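 In this human endothelial (HUVEC) system, biomarker ELISA was run 24 h after compound addition, and total protein in parallel wells was assessed by SRB at 560 nm; DMSO served as negative control.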

[18] = read-out: Monocyte Chemoattractant Protein-1 (MCP1), CCL2 (gene 6347); experiment: BSK_4H_MCP1: BioMAP Diversity Plus: 4H Assay for Monocyte Chemoattractant Protein-1 (MCP1) Biomarker Activity (AID 2283018); settings: primary human endothelial cells (HUVEC); actives raise or lower the signal
Summary of the method: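 Primary human umbilical vein endothelium is exposed to chemical for 24 h before MCP-1 is assayed by ELISA. Concentration-response fitted bidirectionally relative to DMSO.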

[19] = BSK_3C_Vis: BioMAP Diversity Plus: 3C Assay for Morphology Visualization (AID 2283025); settings: primary human endothelial cells (HUVEC);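 also: fitted both ways so gain or loss versus DMSO counts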;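 as to AC50: light microscopy image of cell morphology used as background control; cells imaged 24 h after dosing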
Summary of the method: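 Light-microscopy morphology readout, 24 h exposure, human primary umbilical vein endothelium; analysed relative to DMSO with bidirectional fitting.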

Measured: AC50

Chain of E-selectin (Homo sapiens) (P16581 whole entry, looked up): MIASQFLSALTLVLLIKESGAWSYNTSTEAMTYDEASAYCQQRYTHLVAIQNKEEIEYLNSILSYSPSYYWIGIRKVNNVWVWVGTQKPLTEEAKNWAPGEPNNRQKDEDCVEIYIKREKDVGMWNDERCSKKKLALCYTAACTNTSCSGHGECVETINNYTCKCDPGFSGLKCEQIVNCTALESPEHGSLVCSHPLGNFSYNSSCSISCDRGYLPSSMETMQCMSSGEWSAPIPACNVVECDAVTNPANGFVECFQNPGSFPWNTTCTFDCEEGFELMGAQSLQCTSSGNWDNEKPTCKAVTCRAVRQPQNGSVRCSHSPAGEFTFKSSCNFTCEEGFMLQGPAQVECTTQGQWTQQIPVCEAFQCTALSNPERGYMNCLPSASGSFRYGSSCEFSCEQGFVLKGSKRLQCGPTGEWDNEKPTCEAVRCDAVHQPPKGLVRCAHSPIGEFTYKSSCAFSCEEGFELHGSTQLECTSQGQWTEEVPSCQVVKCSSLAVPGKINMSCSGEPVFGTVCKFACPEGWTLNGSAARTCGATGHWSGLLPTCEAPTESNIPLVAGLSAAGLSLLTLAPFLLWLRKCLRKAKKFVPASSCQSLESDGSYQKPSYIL

Clc1ccc(C2(Cn3cncn3)CC(Br)CO2)c(Cl)c1 (stereo unspecified)
inactive: [1]

O=C(Nc1ccc2[nH]ccc2c1)c1cc2cc(F)ccc2n1Cc1cccc(F)c1
active: [2] 10.9 µM | [3] 8.53 µM | [4] 7.97 µM | [5] 6.43 µM | [6] 10.4 µM | [7] 8.66 µM | [8] 9.72 µM | [9] 7.85 µM | [10] 10 µM | [11] 6.76 µM | [12] 8.6 µM | [13] 5.82 µM | [14] 8.41 µM
inactive: [1]

CN(C)N=O
inactive: [2] | [3] | [4] | [5] | [6] | [1] | [7] | [8] | [9] | [10] | [11] | [15] | [12] | [13]

COP(=S)(OC)Oc1c(Cl)cc(C)cc1Cl
inactive: [5] | [6] | [1] | [8] | [11] | [16] | [15] | [12] | [13] | [14]
active: [2] 29 µM | [3] 31.4 µM | [4] 20 µM | [7] 30.3 µM | [9] 33.4 µM | [10] 20 µM | [17] 26.9 µM

CC(C)(C)c1cc(O)ccc1O
inactive: [5] | [7] | [11] | [12]
active: [2] 31.8 µM | [3] 35.2 µM | [4] 32.4 µM | [6] 37 µM | [8] 8.5 µM | [9] 20 µM | [10] 28.1 µM | [13] 18.3 µM

CCCCCCCCc1ccc(O)cc1
active: [2] 31.7 µM | [3] 34.1 µM | [4] 31.5 µM | [5] 34.6 µM | [6] 36 µM | [7] 31.2 µM | [8] 31.7 µM | [9] 25.6 µM | [10] 34.3 µM | [11] 34.9 µM | [15] 37.2 µM | [13] 33 µM | [17] 33.2 µM
inactive: [1]

C(=NC1CCCCC1)=NC1CCCCC1
inactive: [1]
active: [2] 20 µM | [18] 3.82 µM | [4] 10.2 µM | [5] 20 µM | [6] 28.7 µM | [7] 8.96 µM | [8] 36.5 µM | [19] 37.3 µM | [9] 5.42 µM | [10] 5.35 µM | [11] 33.4 µM | [15] 8.81 µM | [13] 20 µM | [17] 7.64 µM

ClC1=C(Cl)[C@]2(Cl)[C@H]3[C@H]([C@H]4C=C[C@H]3C4)[C@@]1(Cl)C2(Cl)Cl
inactive: [2] | [5] | [6] | [1] | [8] | [10] | [11] | [16]
active: [3] 3.97 µM | [4] 8.54 µM | [7] 7.55 µM | [9] 7.17 µM | [12] 2.01 µM | [13] 13.1 µM

CC(=O)[O][Hg][c]1ccccc1
active: [2] 3.04 µM | [3] 0.964 µM | [18] 1.03 µM | [4] 0.317 µM | [5] 6 µM | [6] 2.73 µM | [7] 0.146 µM | [8] 2.93 µM | [9] 1.29 µM | [10] 1.68 µM | [11] 1.88 µM | [16] 3.83 µM | [15] 1.74 µM | [13] 0.355 µM | [14] 0.94 µM

CCCCP(CCCC)CCCC
inactive: [1]

CC1(C)Cc2cccc(O)c2O1
inactive: [2] | [3] | [18] | [4] | [5] | [6] | [7] | [8] | [9] | [10] | [11] | [16] | [15] | [12] | [13] | [17]

Fc1ccc(C2(Cn3cncn3)OC2c2ccccc2Cl)cc1 (stereo unspecified)
inactive: [1]

CCc1ccccc1N
inactive: [1]

O=C(O)CCC(F)(C(F)(F)F)C(F)(F)F
inactive: [2] | [3] | [4] | [5] | [6] | [7] | [8] | [9] | [10] | [11] | [12] | [13]

COc1cc(OC)nc(NC(=O)NS(=O)(=O)c2ncccc2C(=O)N(C)C)n1
inactive: [2] | [3] | [4] | [5] | [6] | [7] | [8] | [19] | [9] | [10] | [11] | [12] | [13] | [17]
